High-throughput results (PubChem BioAssay)
Pol iota inh: DNA polymerase iota (human) inhibition | Pol iota fluorescent replication assay, 10 min | Potency, µM (doses to about 115 µM), inactives show top-dose activity, negative = inhibition, usual class: inhibitors | actives 1% (n = 390,000)
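Fluorescent replication assay read twice, at 0 min and 10 min after adding 50 nM (final) substrate. Enzyme (10 nM) and compounds were first incubated 15 min at room temperature; enzyme-free buffer wells were negative controls.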
POLH inh: DNA polymerase eta (human) inhibition; recombinant Pol eta, fluorescent DNA replication assay; Potency, µM (titrated, usually from 114 µM), for inactives: top-dose activity change, negative = inhibition, hits mostly inhibitors; actives 1.2% (n = 390,000); also: % is scaled to controls: 0 for no effect and ±100 for the full control effect
Target sequence (Q9Y253 whole entry, looked up): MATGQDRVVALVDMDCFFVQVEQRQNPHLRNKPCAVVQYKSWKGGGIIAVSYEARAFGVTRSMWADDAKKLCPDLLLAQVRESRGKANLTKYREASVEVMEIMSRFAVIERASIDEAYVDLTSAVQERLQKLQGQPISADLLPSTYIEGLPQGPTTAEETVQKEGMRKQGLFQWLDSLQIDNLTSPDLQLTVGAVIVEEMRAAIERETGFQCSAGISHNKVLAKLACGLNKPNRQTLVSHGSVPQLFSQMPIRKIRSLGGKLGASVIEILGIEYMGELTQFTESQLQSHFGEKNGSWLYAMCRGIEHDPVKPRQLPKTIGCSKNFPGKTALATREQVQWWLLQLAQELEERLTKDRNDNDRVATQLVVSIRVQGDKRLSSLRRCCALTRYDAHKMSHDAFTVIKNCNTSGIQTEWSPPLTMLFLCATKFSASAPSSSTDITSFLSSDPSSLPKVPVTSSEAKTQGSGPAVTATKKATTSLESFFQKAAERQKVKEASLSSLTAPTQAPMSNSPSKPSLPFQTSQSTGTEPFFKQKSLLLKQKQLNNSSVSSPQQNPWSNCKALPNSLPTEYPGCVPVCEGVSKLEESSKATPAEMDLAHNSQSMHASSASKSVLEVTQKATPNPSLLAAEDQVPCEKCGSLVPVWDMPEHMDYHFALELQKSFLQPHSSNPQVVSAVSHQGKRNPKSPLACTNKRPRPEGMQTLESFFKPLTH
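Pol eta at 10 nM preincubated with compounds 15 min at room temperature; reaction started with fluorescent substrate (50 nM final) and read kinetically at 0 and 10 min.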
Pol kappa inh: blocks human DNA polymerase kappa activity; purified Pol kappa, fluorescent DNA synthesis assay, 10 min; Potency, µM (highest dose often 107 µM), without a hit: at the top dose activity, negative = inhibition, actives largely listed as inhibitors; actives 0.53% (n = 400,000); also: % is scaled to controls: 0 for no effect and ±100 for the full control effect
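Readout: fluorescence, taken kinetically at 0 and 10 min. Conditions: 10 nM Pol kappa, 15 min RT compound preincubation, 50 nM substrate final. Controls: enzyme-free buffer wells.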
KAT2A inh: inhibitors of human GCN5L2 histone acetyltransferase; Potency, µM (series often up to 58.9 µM), inactives show at the top dose activity change, negative = inhibition, actives largely listed as inhibitors; GCN5L2 HAT assay, ThioGlo1 CoA-SH fluorescence; actives 0.21% (n = 390,000); also: % is scaled to controls: 0 for no effect and ±100 for the full control effect
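ThioGlo1-coupled HAT assay: 20nM GCN5L2, 70uM acetyl-CoA, 75uM H3(1-25) peptide, pH 7.5. Fluorescence read at 340/540nm at start and after 20 min at room temperature.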
Pol beta inh: inhibitors of human DNA polymerase beta; P06746; Pol beta primer extension/strand displacement, fluorescence kinetic; Potency, µM (top dose mostly 114 µM), without a hit: at the top dose activity change, negative = inhibition, actives largely listed as inhibitors; actives 1.3% (n = 340,000); also: % is scaled to controls: 0 for no effect and ±100 for the full control effect
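Preincubation: enzyme (10 nM) with compound, 15 min, RT. Reaction: substrate added to 50 nM final. Reads: 0 and 10 min. Analysis: normalized, Hill fit.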
GLS inh: inhibitors of human glutaminase (GLS); GLS enzymatic activity, qHTS titration; actives 0.21% (n = 410,000); O94925; Potency, µM (doses to about 45.5 µM), for inactives: top-dose activity change, negative = inhibition, most hits filed as inhibitors; also: % is scaled to controls: 0 for no effect and ±100 for the full control effect
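hKGA in 45 mM KH2PO4 pH 8.2, 0.02% Tween-20 with pin-transferred compounds; 1 mM L-glutamine (stock) plus glutamate oxidase/HRP/Amplex Red coupling added. Fluorescence read initially and after 30 min at RT.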
An asterisk follows results filed as active; i = inactive; ? = inconclusive; nt = no result given; [ ] = another dose, or the depositor's remark. The list is not random: actives were taken first. Their share in the collection is about 2.4%. Calls follow the shape of the dose curve; as a rule, active = well fitted inhibition curve with a large enough effect; inconclusive = small, poorly fitted or top-dose-only effect, or another doubt; inactive = no such curve, though single readings can be large or run the other way. Potency is read from the fitted curve at half-maximal effect.

SMILES	Pol iota inh	POLH inh	Pol kappa inh	KAT2A inh	Pol beta inh	GLS inh
O=C1NC(=O)N(CCc2ccc(F)cc2)C(=O)/C1=C/c1cccs1	22µM*	-19%	-19%	-21%	?	-9%
CC(C)(Oc1ccc(Cl)cc1)C(=O)OCC(=O)N1CCN(c2ccccc2)CC1	46%	-14%	-14%	-4%	nt	2%
O=c1c(-c2ccccc2)c(O)c2ccccc2n1-c1ccccc1	124%	-16%	4%	3%	16%	87%
O=c1[nH]c(=S)[nH]c(O)c1/C=C1/C=c2ccccc2=N1	28µM*	?	-29%	?	-13%	1%
COc1ccc(C(=O)Nc2ccccc2C(=O)NC(C(=O)NCc2ccco2)C(C)C)cc1 (stereo not drawn)	-17%	8.9µM*	-5%	0%	8%	-8%
Oc1cc2c(cc1O)[C@H]1c3ccccc3CN[C@H]1CC2	nt	nt	3%[19.4 µM]	0%	nt	nt
CN(C)C1CSSSC1	nt	nt	18%[60.1 µM]	-34%	nt	nt
O=C(c1ccc(CS(=O)(=O)c2ccc(Br)cc2)o1)N1CCC2(CC1)OCCO2	3%	-5%	-17%	-4%	18%	5%
Cc1ccc(C(=O)COC(=O)c2cccc(NC(=O)c3ccc(Br)cc3)c2)cc1	29%	?	1%	-5%	-14%	4%
O=C1[O][Sb-]23[O]C(=O)C([O]2)C2[O][Sb-]4([O]C(=O)C([O]4)C1[O]3)[O]C2=O	nt	nt	nt	nt	nt	-7%
CCCCCn1c(N)c(C(=O)NCc2cccs2)c2nc3ccccc3nc21	22µM*	-13%	-1%	-19%	15%	-6%
Cc1ccc(NC(=O)COC(=O)/C=C/c2ccco2)cc1S(=O)(=O)N(C)C	?	16µM*	-44%	-11%	?	-3%
COC(=O)Cn1cc(/C=C2\C(=O)NC(=O)N(c3ccc(OC)cc3)C2=O)c2ccccc21	?	-18%	9%	-3%	31%	-43%
CCOc1cc(OP(=S)(OC)OC)nc(CC)n1	nt	nt	13%[60.1 µM]	-14%	nt	nt
CCOC(=O)c1c(-n2c(C)cc(C=C3C(=O)NC(=S)NC3=O)c2C)sc2c1CCCC2	?	28µM*	?	3%	22µM*	?
CC(C)=CCCC1(C)C=Cc2c(O)c3c(c(CC=C(C)C)c2O1)OC12C(=CC4CC1C(C)(C)OC2(C/C=C(/C)C(=O)O)C4O)C3=O (stereo not drawn)	nt	nt	25µM*	13µM*	nt	nt
CCOP(=S)(OCC)OCCSCC	nt	nt	16%[60.1 µM]	0%	nt	nt
CCCCNc1ccc(C(=O)OCCN(CC)CC)cc1	nt	nt	nt	nt	nt	30%
O=C(c1ccc2nc(-c3ccco3)c(-c3ccco3)nc2c1)N1CCC2(CC1)OCCO2	?	16µM*	?	-11%	20µM*	-11%
COc1ccc(/C=C/C=C2C(=O)NC(=S)NC2=O)cc1	?	25µM*	-28%	nt	nt	2%
CC(C)=CCCC1(C)C=Cc2c(O)c3c(c(CC=C(C)C)c2O1)OC12C(=CC4CC1C(C)(C)OC2(C/C=C(/C)C(=O)O)C4=O)C3=O (stereo not drawn)	nt	nt	22µM*	32µM*	nt	nt
C=CCN1C(=O)NC(=O)/C(=C\c2ccc(-c3ccccc3[N+](=O)[O-])o2)C1=O	?	?	-22%	-11%	?	18µM*
Cc1cccn2c(=O)cc(COc3cccc(NC(=O)COc4ccc(F)cc4)c3)nc12	-4%	?	-13%[60.1 µM]	-1%	-27%	-5%
COc1ccc(N2C(=O)NC(=O)/C(=C\c3cn(CC(=O)N4CCOCC4)c4ccccc34)C2=O)c(OC)c1	13µM*	0%	4%	-5%	-18%	-6%
COc1ccc(Cn2c(N)c(C(=O)NCc3ccco3)c3nc4ccccc4nc32)cc1	?	?	-16%	-12%	56µM*	6%
SMILES	Pol iota inh	POLH inh	Pol kappa inh	KAT2A inh	Pol beta inh	GLS inh
NC(Cc1ccc(Oc2cc(I)c(O)c(I)c2)c(I)c1)C(=O)O (stereo not drawn)	nt	nt	7.1µM*	14µM*	nt	?
COc1cc2c(cc1OC)-c1c(OC)c(OC)cc3c1C(C2)N(C)CC3 (stereo not drawn)	11µM*	-24%	-22%	-4%	-2%	14%
O=c1[nH]c(=O)n(Cc2ccccc2Cl)c(O)c1/C=C1/C=CC=N1	45µM*	?	?	3%	?	-14%
O=C1NC(=O)N(c2ccc(Cl)cc2)C(=O)/C1=C/c1coc2ccc(O)cc2c1=O	?	?	?	-2%	?	6%
CN(C)CCc1c[nH]c2cccc(O)c12	nt	nt	nt	nt	nt	1%[99.4 µM]
O=[N+]([O-])/C=C/c1c(Cl)cccc1Cl	2%	-1%	-13%	nt	nt	7.9µM*
COC(=O)[C@]1(C)CC[C@@]2(C)CC[C@@]3(C)C4=CCc5c(cc(O)c(O)c5C)[C@]4(C)CC[C@@]3(C)C2C1 (stereo partly drawn)	nt	nt	-14%[60.1 µM]	-14%	nt	nt
S=C(S)N1CCCC1	?	-19%	5%[60.1 µM]	-22%	-9%[57.1 µM]	2%
Nc1c(C(=O)NCc2ccco2)c2nc3ccccc3nc2n1Cc1ccccc1	?	-15%	-1%	-23%	?	-3%
CCn1cc(C=C2C(=O)NC(=O)NC2=O)c2ccccc21	20µM*	7%	-17%	-12%	?	-12%
C[C@]12CCC(=O)C=C1CC[C@@H]1[C@H]3CC[C@](C)(O)[C@@]3(C)CC[C@@H]12	nt	nt	nt	nt	nt	-6%[99.4 µM]
COc1ccc(C=C(C(=O)O)c2ccc(OC)cc2)cc1	75%	-21%	-13%	nt	nt	0%
C=CCn1c(O)c(/C=C2/C=CC=N2)c(=O)[nH]c1=O	20µM*	?	-19%	0%	19%	0%
CC(=O)Nc1c2sscc-2n(C)c1=O	nt	nt	-8%[60.1 µM]	-6%	nt	nt
COc1ccc2c(c1)CCc1c(C(=O)Nc3c(C)nn(Cc4ccccc4C)c3C)noc1-2	43%	-15%	-13%	-4%	19%	2%
COc1ccccc1-c1nn2c(=O)cc(CN3CCN(C(=O)Nc4ccc(C)cc4Cl)CC3)nc2s1	34%	-21%	-3%[60.1 µM]	-2%	-25%	3%
O=c1[nH]c(=O)n(Cc2ccco2)c(O)c1C=NC1CC1	-2%	8%	-7%	-7%	42%	2%
c1cc[n+]2c(c1)-c1cccc[n+]1CC2	nt	nt	-3%[60.1 µM]	39%	nt	nt
CO/C=C(/C(=O)OC)c1ccccc1Oc1cc(Oc2ccccc2C#N)ncn1	nt	nt	nt	nt	nt	-5%[99.4 µM]
